Reference: PubChem BioAssay (NCATS)
Results filed as inconclusive are left out. Activity calls are given as the source filed them. Calls come from the whole dose curve; as a rule, active = well fitted inhibition curve with a large enough effect; inconclusive = small, poorly fitted or top-dose-only effect; inactive = flat fitted curve, though single readings scatter.

Legend:
Experiment in all cases: qHTS profiling for inhibitors of Plasmodium falciparum proliferation (AID 504749); note: nearly all actives have a fitted effect of over 60% in size
[1] = test system: CP252; details: P. falciparum in erythrocytes, SYBR Green DNA, 72 h; series mostly up to 12.8 µM
How it was run: (§1)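 P. falciparum-infected erythrocytes (0.3% parasitemia, 2.5% hematocrit final) were exposed to compounds for 72 h at 37 C in 5% CO2, then lysed with SYBR Green buffer overnight at room temperature; parasite DNA fluorescence was normalized to artemisinin and DMSO controls.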

[2] = test system: CP256; details: P. falciparum in erythrocytes, SYBR Green DNA, 72 h; series mostly up to 12.8 µM
How it was run: as §1

[3] = test system: CP260; details: P. falciparum in erythrocytes, SYBR Green DNA, 72 h; series mostly up to 12.8 µM
How it was run: as §1

[4] = test system: CP262; details: P. falciparum in erythrocytes, SYBR Green DNA, 72 h; series mostly up to 12.8 µM
How it was run: as §1

[5] = test system: CP265; details: P. falciparum in erythrocytes, SYBR Green DNA, 72 h; series mostly up to 12.8 µM
How it was run: as §1

[6] = test system: CP266; details: P. falciparum in erythrocytes, SYBR Green DNA, 72 h; series mostly up to 28.7 µM
How it was run: as §1

[7] = test system: CP268; details: P. falciparum in erythrocytes, SYBR Green DNA, 72 h; series mostly up to 12.8 µM
How it was run: as §1

[8] = test system: CP269; details: P. falciparum in erythrocytes, SYBR Green DNA, 72 h; series mostly up to 12.8 µM
How it was run: as §1

[9] = test system: CP286; details: P. falciparum in erythrocytes, SYBR Green DNA, 72 h; series mostly up to 12.8 µM
How it was run: as §1

[10] = test system: CP291; details: P. falciparum in erythrocytes, SYBR Green DNA, 72 h; series mostly up to 12.8 µM
How it was run: as §1

[11] = test system: CP297; details: P. falciparum in erythrocytes, SYBR Green DNA, 72 h; series mostly up to 12.8 µM
How it was run: as §1

[12] = test system: CP305; details: P. falciparum in erythrocytes, SYBR Green DNA, 72 h; series mostly up to 12.8 µM
How it was run: as §1

[13] = test system: CP315; details: P. falciparum in erythrocytes, SYBR Green DNA, 72 h; series mostly up to 12.8 µM
How it was run: as §1

[14] = test system: CP325; details: P. falciparum in erythrocytes, SYBR Green DNA, 72 h; series mostly up to 12.8 µM
How it was run: as §1

[15] = test system: CP329; details: P. falciparum in erythrocytes, SYBR Green DNA, 72 h; series mostly up to 12.8 µM
How it was run: as §1

[16] = test system: CP335; details: P. falciparum in erythrocytes, SYBR Green DNA, 72 h; series mostly up to 12.8 µM
How it was run: as §1

[17] = test system: DFO2036; details: P. falciparum in erythrocytes, SYBR Green DNA, 72 h; series mostly up to 12.8 µM
How it was run: as §1

[18] = test system: DIV14; details: P. falciparum in erythrocytes, SYBR Green DNA, 72 h; series mostly up to 12.8 µM
How it was run: as §1

[19] = test system: DIV17; details: P. falciparum in erythrocytes, SYBR Green DNA, 72 h; series mostly up to 12.8 µM
How it was run: as §1

[20] = test system: DIV30; details: P. falciparum in erythrocytes, SYBR Green DNA, 72 h; series mostly up to 12.8 µM
How it was run: as §1

[21] = test system: Dd2; details: P. falciparum in erythrocytes, SYBR Green DNA, 72 h; series mostly up to 12.8 µM
How it was run: as §1

[22] = test system: ECU; details: P. falciparum in erythrocytes, SYBR Green DNA, 72 h; series mostly up to 12.8 µM
How it was run: as §1

[23] = test system: FAB9; details: P. falciparum in erythrocytes, SYBR Green DNA, 72 h; series mostly up to 12.8 µM
How it was run: as §1

[24] = test system: GB4; details: P. falciparum in erythrocytes, SYBR Green DNA, 72 h; series mostly up to 12.8 µM
How it was run: as §1

[25] = test system: HB3; details: P. falciparum in erythrocytes, SYBR Green DNA, 72 h; series mostly up to 12.8 µM
How it was run: as §1

[26] = test system: ICS; details: P. falciparum in erythrocytes, SYBR Green DNA, 72 h; series mostly up to 12.8 µM
How it was run: as §1

[27] = test system: JCK; details: P. falciparum in erythrocytes, SYBR Green DNA, 72 h; series mostly up to 12.8 µM
How it was run: as §1

[28] = test system: N140; details: P. falciparum in erythrocytes, SYBR Green DNA, 72 h; series mostly up to 12.8 µM
How it was run: as §1

[29] = test system: P93_24; details: P. falciparum in erythrocytes, SYBR Green DNA, 72 h; series mostly up to 12.8 µM
How it was run: as §1

[30] = test system: P94_40; details: P. falciparum in erythrocytes, SYBR Green DNA, 72 h; series mostly up to 12.8 µM
How it was run: as §1

[31] = test system: PAD; details: P. falciparum in erythrocytes, SYBR Green DNA, 72 h; series mostly up to 12.8 µM
How it was run: as §1

[32] = test system: PC15; details: P. falciparum in erythrocytes, SYBR Green DNA, 72 h; series mostly up to 12.8 µM
How it was run: as §1

[33] = test system: PC26; details: P. falciparum in erythrocytes, SYBR Green DNA, 72 h; series mostly up to 12.8 µM
How it was run: as §1

[34] = test system: PC49; details: P. falciparum in erythrocytes, SYBR Green DNA, 72 h; series mostly up to 12.8 µM
How it was run: as §1

[35] = test system: SC27B; details: P. falciparum in erythrocytes, SYBR Green DNA, 72 h; series mostly up to 12.8 µM
How it was run: as §1

[36] = test system: TAB109; details: P. falciparum in erythrocytes, SYBR Green DNA, 72 h; series mostly up to 12.8 µM
How it was run: as §1

[37] = test system: TAB113; details: P. falciparum in erythrocytes, SYBR Green DNA, 72 h; series mostly up to 12.8 µM
How it was run: as §1

[38] = test system: TAB165; details: P. falciparum in erythrocytes, SYBR Green DNA, 72 h; series mostly up to 12.8 µM
How it was run: as §1

[39] = test system: W2; details: P. falciparum in erythrocytes, SYBR Green DNA, 72 h; series mostly up to 12.8 µM
How it was run: as §1

Measured: Potency

CCN1C(=O)N[C@@H](c2ccccc2)C1=O
inactive: [1] | [2] | [3] | [4] | [5] | [6] | [7] | [8] | [9] | [10] | [11] | [12] | [13] | [14] | [15] | [16] | [17] | [18] | [19] | [20] | [21] | [22] | [23] | [24] | [25] | [26] | [27] | [28] | [29] | [30] | [31] | [32] | [33] | [34] | [35] | [36] | [37] | [38] | [39]
